Assay results reported in PubChem BioAssay.

The compounds below were run on Sonic hedgehog protein (Shh) (assay: Sonic hedgehog microarray binding compounds – biochemical, small-molecule microarray, 635/667 nm fluorescence, primary screen (AID 1151;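 also: Shh protein binding to compounds spotted on small-molecule microarray slides; score combines spot fluorescence intensity with signal-to-noise across triplicate slides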)). Settings: 635 nm fluorescence, higher = more signal.

SMILES | composite z-score
COc1c(C)cc(-c2nc(-c3ccccc3)c3c(c2C)CO[Si]3(C(C)C)C(C)C)cc1C | 0.419
CC(C)N1CC=CC23O[C@@H]4/C=C\CCCOC(=O)C4[C@H]2C(=O)N(C(C)CO)[C@@H]3C1=O (some centres not stated) | -0.413
COC(=O)C1(CC(C)C)C=C2C(=C(C)C(=O)C2C)CN1 (configuration not stated) | -0.645
COCCCNC(=O)[C@@]1(Cc2ccccc2I)c2ccccc2C(=O)N(C2CCCCC2)[C@H]1c1ccc(CO)cc1 | 1.04
O=C/C=C/c1ccc(-c2ccccc2)cc1 | 0.083
COC(=O)C(CC#Cc1ccc2c(c1)[C@]1(C(=O)N2)[C@H](C(=O)N2CCN(c3ncccn3)CC2)[C@H]2C(=O)O[C@H](c3ccccc3)[C@H](c3ccccc3)N2[C@@H]1c1ccc(O)cc1)C(=O)OC | 1.04
COc1ccc([Si](C)(C)[C@H]2[C@H](CC(=O)N3CCC[C@H]3CO)O[C@@]3(C(=O)N(C)c4ccccc43)[C@@H]2C)cc1 | 1.54
CCCC=C(CCC)[C@@H](NC(=O)c1ccc(C(=O)OC)cc1)c1ccc(C(=O)OC)cc1 | -1.35
Cc1ccc(S(=O)(=O)N2[C@@H](c3ccccc3)C(C(=O)O)=CC[C@H]2c2ccc(F)cc2)cc1 | 0.193
C=C(C(=O)CC[C@@H](OC(=O)c1ccccc1-c1ccccc1C(=O)O)c1cccc(OCCO)c1)C(C)C | 1.95
COC(=O)c1c2oc(c1C(=O)OC)C(=O)N[C@H](Cc1ccccc1)Cn1cc(nn1)C1(CCCCC1)NC(=O)N[C@H](CO)CC2 | 1.52
C=CCNC(=O)[C@@H]1[C@H]2C(=O)O[C@H](c3ccccc3)[C@H](c3ccccc3)N2[C@H](c2ccc(O)cc2)[C@@]12C(=O)Nc1ccc(C#CC3=CCCCC3)cc12 | 2.03
CC(C)(C)OC(=O)CC[C@]1(C(=O)N2CCOCC2)COC(c2ccc(OCCCO)cc2)=N1 | -0.447
C=CC[C@]1(C(=O)NCC(O)CO)N=C(c2ccc(OCCCO)cc2)O[C@H]1c1ccccc1CN=[N+]=[N-] (some centres not stated) | -0.803
CCOC(=O)C1=CCC(c2cccn2C(=O)OC(C)(C)C)N(S(=O)(=O)c2ccc(C)cc2)C1 (configuration not stated) | 0.157
COc1cc(Cc2cc3c(c(-c4ccccc4)n2)[Si](C(C)C)(C(C)C)OC3)cc(OC)c1OC | 0.143
COCCCNC(=O)[C@@]1(Cc2ccccc2I)c2ccccc2C(=O)N(Cc2ccccc2C(F)(F)F)[C@H]1c1ccc(CO)cc1 | -0.414
COc1ccc(CCNC(=O)[C@@H]2c3ccccc3C(=O)N(C(C)C)[C@H]2c2ccc(CO)cc2)cc1 | -0.937
Cc1ccc(N2C(=O)c3ccccc3[C@@H](C(=O)NCCN3CCOCC3)[C@@H]2c2ccc(CO)cc2)nc1 | 0.179
COc1cc2c(cc1O)C(C)N(Cc1sc3ccccc3c1Cl)CC2 (configuration not stated) | -0.985
CC(C)(C)OC(=O)CC[C@@]1(C(=O)N2CCOCC2)N=C(c2ccc(OCCCO)cc2)O[C@@H]1c1ccccc1CN=[N+]=[N-] | -0.33
CC[C@@H](O[Si](C#C[Si](C(C)C)(C(C)C)C(C)C)(C(C)C)C(C)C)c1cn([C@H](C)c2ccccc2)nn1 | 0.634
